By AC50 is commonly meant the midpoint of the concentration-response curve, whichever way the signal moves.

Experiment [1] in a line: BSK_3C_SRB: Viability Assessment in the BioMAP Diversity Plus: 3C Assay (AID 2283023).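 Note: cells read 24 h after compound dosing; fitted both ways against DMSO so a hit may be signal rise or drop.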 The conditions noted are these: primary human endothelial cells (HUVEC). Summed up: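 Overt cytotoxicity is gauged in parallel confluent HUVEC cultures by SRB total-protein staining at the time of biomarker measurement, 24 h after dosing. Gain or loss of signal is fitted versus DMSO.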

Read-out in experiment [2]: Matrix Metallopeptidase 1 (MMP1), MMP1 (gene 4312)
In words: BSK_BE3C_MMP1: BioMAP Diversity Plus: BE3C Assay for Matrix Metallopeptidase 1 (MMP1) Biomarker Activity (AID 2283024). As to conditions: primary human bronchial epithelial cells; actives raise or lower the signal. Summed up:
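Primary human bronchial epithelial cells were dosed with test chemicals, and MMP1 levels were measured by ELISA 24 h later. Data were fitted bidirectionally against DMSO as the negative control and activity baseline.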

Experiment [3] can be described thus: BSK_3C_Vis: BioMAP Diversity Plus: 3C Assay for Morphology Visualization (AID 2283025).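 Note: fitted both ways so gain or loss versus DMSO counts.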 As to conditions: primary human endothelial cells (HUVEC). The gist of the method: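 Human umbilical vein endothelial cells in the 3C system were imaged by light microscopy 24 h after chemical dosing to record cell morphology. Activity was fitted bidirectionally against DMSO as negative control and baseline; the endpoint serves as a background control.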

Read-out in experiment [4]: Pselectin, SELP (gene 6403)
The experiment is described as follows: BSK_4H_Pselectin: BioMAP Diversity Plus: 4H Assay for Pselectin Biomarker Activity (AID 2283026). The conditions noted are these: primary human endothelial cells (HUVEC); actives raise or lower the signal. The gist of the method:
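Primary human umbilical vein endothelial cells were exposed to test chemical for 24 h, then cell-surface P-selectin was quantified by ELISA. Activity was fitted bidirectionally against DMSO as negative control and baseline.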

Experiment [5] in a line: BSK_4H_SRB: Viability Assessment in the BioMAP Diversity Plus: 4H Assay (AID 2283027).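 For AC50: curves fitted both ways versus DMSO so AC50 may be loss or gain.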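 Note: cells exposed to compound for 24 h before staining.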 The conditions noted are these: primary human endothelial cells (HUVEC). Summed up: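 Human umbilical vein endothelial cells were dosed with chemical and, after 24 h, fixed with 10% TCA, stained with 0.1% sulforhodamine B, and read at 560 nm to give total protein as a cytotoxicity measure. Bidirectional fitting relative to DMSO control.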

The nature of experiment [6]: BSK_BE3C_SRB: Viability Assessment in the BioMAP Diversity Plus: BE3C Assay (AID 2283028).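 For AC50: fitted both ways so AC50 may mark signal gain or loss versus DMSO.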 The conditions noted are these: primary human bronchial epithelial cells. The gist of the method:
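SRB total-protein staining (0.1%, after TCA fixation) of chemically dosed human bronchial epithelial primary cells at 24 h; DMSO serves as the negative control for bidirectional curve fitting.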

Read-out in experiment [7]: Thrombomodulin, THBD (gene 7056)
The experiment is described as follows: BSK_3C_Thrombomodulin: BioMAP Diversity Plus: 3C Assay for Thrombomodulin Biomarker Activity (AID 2283029). The conditions noted are these: primary human endothelial cells (HUVEC); actives raise or lower the signal. Summed up:
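Primary human umbilical vein endothelial cells (3C system) were exposed to chemical for 24 h, then thrombomodulin levels were measured by ELISA. Activity was fitted bidirectionally against the DMSO negative control as baseline.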

Read-out in experiment [8]: Urokinase-type plasminogen activator receptor (uPAR), PLAUR (gene 5329)
The experiment is described as follows: BSK_4H_uPAR: BioMAP Diversity Plus: 4H Assay for Urokinase-type plasminogen activator receptor (uPAR) Biomarker Activity (AID 2283030). The conditions noted are these: primary human endothelial cells (HUVEC); actives raise or lower the signal. The gist of the method:
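Endpoint derived via bidirectional curve fitting against DMSO baseline; readout was ELISA detection of uPAR on umbilical vein endothelial cells at 24 h post-treatment, with SRB-stained parallel cultures assessing cytotoxicity.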

Read-out in experiment [9]: Vascular endothelial growth factor receptor 2 (Homo sapiens) (UniProt P35968)
The experiment is described as follows: BSK_4H_VEGFRII: BioMAP Diversity Plus: 4H Assay for Vascular endothelial growth factor receptor 2 (VEGFR2) Biomarker Activity (AID 2283031).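 For AC50: cell-surface VEGFR2 protein level quantified by ELISA.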 The conditions noted are these: primary human endothelial cells (HUVEC); actives raise or lower the signal. The gist of the method: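 In this multiplexed HUVEC system, biomarker ELISA was performed after 24 h chemical exposure. Parallel SRB staining (TCA fixation, 560 nm) tracked cytotoxicity; DMSO served as baseline.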

Experiment [10] has as its target human Vitamin D Receptor (VDR), VDR (gene 7421) (UniProt P11473). In words: ATG_VDR_TRANS: Attagene TRANS-FACTORIAL HepG2 Assay for human Vitamin D Receptor (VDR) (AID 2283022; active = hit-call score of the fitted dose curve at least 0.9, where 1 is the maximum). Summed up:
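Multiplexed TRANS reporter in HepG2; 24 h treatment; reporter mRNA by RT-PCR plus capillary electrophoresis; upregulation scored relative to DMSO.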

SMILES strings stand for the structures. Where “and” joins values, the source holds several entries; their conditions need not be identical. Equal values may be shown once. Records with an inconclusive call do not appear. Where a structure was tested more than once in an assay, its records may differ in their call. Calls of active or inactive are those of the source. Rule for the calls, unless noted: active = hit-call score of the fitted dose curve at least 0.9, where 1 is the maximum; inactive = score below 0.9.

human Vitamin D Receptor (VDR), VDR (gene 7421), sequence (P11473 whole entry, looked up): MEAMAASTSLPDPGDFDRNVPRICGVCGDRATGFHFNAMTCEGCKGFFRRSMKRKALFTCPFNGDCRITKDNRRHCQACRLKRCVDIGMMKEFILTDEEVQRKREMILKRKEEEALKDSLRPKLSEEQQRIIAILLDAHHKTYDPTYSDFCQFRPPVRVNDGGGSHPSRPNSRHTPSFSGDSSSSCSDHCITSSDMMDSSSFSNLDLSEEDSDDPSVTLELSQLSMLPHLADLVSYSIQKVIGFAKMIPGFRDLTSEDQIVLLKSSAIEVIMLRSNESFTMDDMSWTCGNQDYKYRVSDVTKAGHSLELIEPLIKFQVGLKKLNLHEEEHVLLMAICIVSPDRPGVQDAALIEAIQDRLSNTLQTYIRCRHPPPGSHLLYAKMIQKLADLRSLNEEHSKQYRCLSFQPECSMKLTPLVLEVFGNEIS

As to `O=C(NC(=O)c1cc(F)c(F)cc1Cl)Nc1cc(F)ccc1N1CCC(C(=O)O)CC1`, the outcome in experiment [1], in [2], in [3], in experiment [4], in experiment [5] and in experiment [6] was inactive. The result in experiment [7], in experiment [8] and in experiment [9] was inactive.
On to `c1cc2ccc3cccc4ccc(c1)c2c34`, for which the molecule was called inactive in [10], in experiment [1], in [2], in experiment [3], in [4] and in experiment [5]. Besides, the result in experiment [6], in experiment [7], in experiment [8] and in experiment [9] was inactive.
For `CC1=C2C[C@H]3[C@@H](CC=C4C[C@@H](O)CC[C@@]43C)[C@@H]2CC[C@]12O[C@@H]1C[C@H](C)CN[C@H]1[C@H]2C`, the outcome in experiment [1], in experiment [2], in experiment [4], in [5], in experiment [6] and in experiment [7] was inactive. For the same molecule, the outcome in experiment [8] and in experiment [9] was inactive. Further, the AC50 in experiment [3] is 4.9 µM (active).
In the case of `c1ccc(-c2ccccc2)cc1`, the outcome in [1], in experiment [2], in [3], in experiment [4], in experiment [5] and in experiment [6] was inactive. Also, the result in [7] and in experiment [8] was inactive.
As for `Cc1ccc(O)c(C)c1`, the outcome in experiment [1], in experiment [2], in experiment [3], in experiment [4], in [5] and in [6] was inactive. In addition, the outcome in [7], in [8] and in [9] was inactive.
`CCCCCCOC(=O)c1ccccc1C(=O)OCCCCCC`: the AC50 was 15.1 µM (active) in experiment [1] and 29.3 µM (active) in experiment [4]. For the same molecule, the result in [2], in experiment [3], in experiment [5], in experiment [6], in experiment [7] and in [8] was inactive. For the same molecule, in experiment [9], the result was inactive.
In the case of `Cc1cccc(C)c1N`, the outcome in experiment [1], in [2], in [3], in experiment [4], in experiment [5] and in experiment [6] was inactive. For the same molecule, the outcome in experiment [7], in [8] and in experiment [9] was inactive.
In the case of `CCCN(CCC)N=O`, the result in experiment [1], in [2], in experiment [3], in [4], in experiment [5] and in experiment [6] was inactive. The outcome in experiment [7], in experiment [8] and in experiment [9] was inactive.
As to `O=C(NC(=O)c1c(F)cccc1F)Nc1cc(Cl)c(OC(F)(F)C(F)F)c(Cl)c1`, the result in [1], in experiment [2], in experiment [4], in experiment [5], in [6] and in [7] was inactive. In addition, the result in [8] and in experiment [9] was inactive. For the same molecule, the AC50 in experiment [3] is 39 µM (active).
As to `CCCCCCCCOC(=O)c1ccccc1C(=O)OCCCCCCCC`, the result in experiment [1], in [2], in experiment [3], in experiment [4], in [5] and in experiment [6] was inactive. Also, the outcome in experiment [7] and in [9] was inactive. Besides, the AC50 in experiment [8] is 3.7 µM (active).
In the case of `NS(=O)(=O)C(F)(F)C(F)(F)C(F)(F)C(F)(F)C(F)(F)C(F)(F)C(F)(F)C(F)(F)F`, the AC50 is 30.8 µM (active) and 44.1 µM (active) and 43.6 µM (active) in experiment [1]; 13.4 µM (active) and 7.12 µM (active) and 7.29 µM (active) in experiment [2]; 37.5 µM (active) in [3]; 27.6 µM (active) and 43.9 µM (active) and 45.9 µM (active) in experiment [4]; 26.8 µM (active) and 44.2 µM (active) and 47.6 µM (active) in experiment [5]; 25.8 µM (active) and 51.3 µM (active) in [6]. Also, the AC50 is 10.9 µM (active) and 16.4 µM (active) in experiment [7]; 29.3 µM (active) and 43.7 µM (active) and 45.6 µM (active) in experiment [8]; 28.5 µM (active) and 30 µM (active) in [9]. For the same molecule, the result in experiment [7] and in [9] was inactive.
On to `CC(C)C(=O)OCC(C)(C)C(OC(=O)C(C)C)C(C)C` (configuration not stated), for which the outcome in experiment [1], in experiment [2], in experiment [3], in experiment [4], in experiment [5] and in [6] was inactive. Besides, the outcome in experiment [7], in experiment [8] and in experiment [9] was inactive.
Turning to `Cc1ccccc1CO[C@@H]1C[C@@]2(C(C)C)CC[C@]1(C)O2`, the molecule was classed as inactive in experiment [10], in [2], in experiment [3], in experiment [4], in [5] and in experiment [6]. The outcome in experiment [7], in experiment [8] and in experiment [9] was inactive. Also, the AC50 in experiment [1] was 31.3 µM (active).
In the case of `Clc1ccc(C(Cl)(Cl)Cl)cc1`, the result in [1], in experiment [2], in [3], in [4], in experiment [5] and in [6] was inactive. Moreover, the result in [7], in experiment [8] and in experiment [9] was inactive.
`CN(C)c1nc(=O)n(C2CCCCC2)c(=O)n1C`: the result in experiment [1], in experiment [2], in experiment [3], in experiment [4], in [5] and in experiment [6] was inactive. Besides, the result in experiment [7], in [8] and in experiment [9] was inactive.
Regarding `CCOC(=O)C(O)(c1ccc(Cl)cc1)c1ccc(Cl)cc1`, the concentration at half-maximal activity (AC50) was 34.5 µM (active) in experiment [1]; 8.5 µM (active) in experiment [2]; 37.3 µM (active) in [3]; 32.2 µM (active) in experiment [4]; 32.2 µM (active) in [5]; 31.3 µM (active) in [8]. The concentration at half-maximal activity (AC50) in [9] is 27.9 µM (active). The result in experiment [6] and in [7] was inactive.
Turning to `Cc1cc(-c2ccc(N)c(C)c2)ccc1N`, the call in [10], in [1], in [2], in experiment [3], in experiment [4] and in experiment [5] was inactive. The result in [6], in experiment [7], in [8] and in experiment [9] was inactive.

Values taken from PubChem BioAssay (EPA / NIEHS).
